Reference: ChEMBL document CHEMBL3988442, “University of Dundee, Small-Polar-MMV Screening Library” (2021)
Among all 48,000 compounds or so, about 13,000 (27%) showed an effect of 50% or more. This is one part of the list.

System: Wolbachia pipientis
Experiment: Anti-Wolbachia Cell-Based Screen
Format: functional
Set-up: scale not given: in the data most compounds retested in dose-response had high values
Settings: 5 µM

Row | SMILES | Percent Effect
1 | COCCN1C(=O)CO[C@H]2CN(S(=O)(=O)c3ccccc3)C[C@H]21 | 1.954%
2 | CCc1sc(-c2nnc(CNC(C)Cn3cc(C)cn3)o2)cc1C (stereo unspecified) | -3.595%
3 | O=C(O)CNC(=O)Cc1csc(-c2cccc(Cl)c2)n1 | 95.07%
4 | CC(C)C1CN(C(=O)c2ccc(N3CCCC3)nc2)CCS1 (stereo unspecified) | -8.119%
5 | OC1(CN2CCCCC2)CCN(c2cccc(C(F)(F)F)n2)C1 (stereo unspecified) | 110.2%
6 | Cc1nc(N2CC[C@@H](NC(=O)c3cnccn3)[C@H](O)C2)c2ccsc2n1 | 4.294%
7 | CN(C)S(=O)(=O)N1CCC(c2ccnc(Nc3ccccn3)n2)C1 (stereo unspecified) | 92.82%
8 | CC(C)NC(=O)c1ccc2nnc(C3CN(C)CCN3C)n2c1.O=C(O)C(F)(F)F.O=C(O)C(F)(F)F (stereo unspecified) | -4.33%
9 | COC(=O)c1ccc(S(=O)(=O)N2CCCn3ncnc32)s1 | 103.1%
10 | CCCS(=O)(=O)NCc1cccnc1OCC | -4.428%
11 | Cn1ccc(C(=O)N2CCCC(c3cc(O)n(C)n3)C2)n1 (stereo unspecified) | 89.67%
12 | CCCc1ccc(S(=O)(=O)NCCNC(=O)c2ccoc2)cc1 | -13.27%
13 | CCC(C)CNC(=O)[C@@H]1CCCN1c1nccc(Nc2ccccc2)n1 (stereo partly specified) | 83.24%
14 | Cc1cnn(CCNCc2csc(C)n2)c1 | 11.83%
15 | CCn1nnc2c1C(COC)CN(Cc1ccco1)C2 (stereo unspecified) | 114.9%
16 | CCOc1cccc2c1OCC(=O)N(c1ccc3c(c1)OCCO3)C2 | 123.7%
17 | CCN(CC)S(=O)(=O)CCNC(=O)c1cc2cccc(F)c2o1 | -15.07%
18 | CCN1CCOC(CNCc2ccc(C)s2)C1 (stereo unspecified) | 96.42%
19 | C=C(C)COc1ccccc1CN1CCC(C(=O)NCC)C1 (stereo unspecified) | 91.68%
20 | CC(C)NC(=O)[C@@H]1CN(Cc2ccc3c(c2)OCO3)C[C@H]2OCC[C@H]21.O=C(O)C(F)(F)F | -18.01%
21 | O=C(NCCc1coc(-c2ccc(F)cc2)n1)NC1CCC(O)CC1 (stereo unspecified) | 2.186%
22 | CN(C)C(=O)N1CCC2(CC(=O)N(c3ccc4c(c3)OCO4)C2)C1 (stereo unspecified) | 3.437%

Row | SMILES | Percent Effect
23 | COc1ccc(NC(C)=O)c(N2CCN(C(C)=O)CC2)n1 | 4.921%
24 | O=C(NCCc1ccn(-c2ccc(F)cc2)n1)C1CCCO1 (stereo unspecified) | -8.284%
25 | COc1ccc(CNC(=O)NCC2CCOC2)c(C(F)(F)F)c1 (stereo unspecified) | -17.58%
26 | Cc1n[nH]cc1CNC(C(=O)N1CCOCC1)c1ccccc1 (stereo unspecified) | 6.045%
27 | Cc1cc(C)n(NC(=O)c2ccc(Cl)cc2Cl)c(=O)c1 | 111.9%
28 | O=C(O)C(F)(F)F.O=C(c1ccccc1)N1CCCC2(CCN2Cc2cccc(F)c2)C1 (stereo unspecified) | 106.4%
29 | O=C(CN1CCCC1Cn1cccn1)NC1CCN(C2CC2)CC1 (stereo unspecified) | -5.086%
30 | CN(C)c1cnn(Cc2nc3ccccc3n2C)c(=O)c1 | 116.1%
31 | O=C1CCC2(CCCN(c3ncc(F)cn3)CC2)N1Cc1ccccc1 (stereo unspecified) | -5.866%
32 | CN(C)C(=O)c1cc2ncc(C(=O)NC3CC3)cc2n1C | 122.1%
33 | N#CCCNC(=O)CN1CCC(c2cc3ccccc3[nH]2)CC1 | 7.04%
34 | Cc1nc(-c2cc(C(=O)N3CCCN(C)CC3)c3ccccn23)cn1C.O=C(O)C(F)(F)F | -23.06%
35 | c1cnn(CC2CN(CCc3ccncc3)CCO2)c1 (stereo unspecified) | 0.6004%
36 | CCS(=O)(=O)NCC1OCCc2cn(CCOC)nc21 (stereo unspecified) | -0.9126%
37 | Cc1nc[nH]c1CNC1CC(=O)N(CCc2cccc(Cl)c2)C1 (stereo unspecified) | 94.18%
38 | CCn1c(=O)c2cc(S(N)(=O)=O)ccc2n(CC)c1=O | 133.6%
39 | Cc1cc(C(=O)NC2(C#N)CCSCC2)n(C)n1 | -9.689%
40 | Cc1nn(C)c(C)c1CCC(=O)Nc1cccn(C)c1=O | 0.3485%
41 | Cc1cc(C2CCCN2Cc2ccn(C)c(=O)c2)no1 (stereo unspecified) | -4.327%
42 | COc1cc(C)c(CN2CCC3(CC2)C(C(=O)O)CC(=O)N3C)cc1C (stereo unspecified) | 7.232%
43 | CC(C)N1CCC(c2nccnc2Nc2cnccn2)CC1 | 128.3%
44 | O=C(NCCCOCC1CC1)Nc1cccnc1N1CCOCC1 | -4.484%

Row | SMILES | Percent Effect
45 | Cc1ccc(CCN2CCC(N(C)Cc3noc(C4CC4)n3)C2)cc1 (stereo unspecified) | 33.43%
46 | CN(C)c1nc2c(c(N(C)C)n1)CCN(C(=O)CN1CCC(O)CC1)C2 | -41.67%
47 | COc1ccc(C2CCN(S(=O)(=O)CCCC#N)CC2)cc1 | -10.18%
48 | N#Cc1cc(NC(=O)c2cscn2)ccc1N1CCC(O)CC1 | -15.52%
49 | O=C(O)C(F)(F)F.O=C1N(Cc2ccncc2)CCC12CCCN(c1ncc(F)cn1)C2 (stereo unspecified) | 97.96%
50 | Cc1nc(C2CCCN2Cc2cc(Cl)c3c(c2)OCCCO3)no1 (stereo unspecified) | -4.62%
51 | Cc1ccc(-c2n[nH]cc2CNCC2CCc3nnc(C)n3C2)cc1 (stereo unspecified) | -17.97%
52 | COCC(=O)NCC1Cn2nnc(-c3ccncc3)c2CO1.O=C(O)C(F)(F)F (stereo unspecified) | -3.08%
53 | Cc1ocnc1C(=O)N(C)[C@@H]1CCC[C@@H](N2CCCC2)[C@@H]1O | 115.9%
54 | O=C(O)C(F)(F)F.O=C(c1cc[nH]n1)N1CC[C@@H]2CN(Cc3ccccc3)S(=O)(=O)[C@@H]2CC1 | -14%
55 | N#Cc1cc2c(=O)n(CC(O)C(F)(F)F)ccc2[nH]c1=O (stereo unspecified) | -28.05%
56 | Cc1cnc(CN2CCCC(c3cc(C(N)=O)[nH]n3)C2)o1 (stereo unspecified) | 1.908%
57 | COc1ccc(CNC(=O)Nc2ccc(CN3CCOC3=O)cc2)cc1 | 12.97%
58 | O=C(O)C(F)(F)F.O=C(O)C(F)(F)F.O=C(O)C(F)(F)F.O=C(O)C(F)(F)F.c1ccc(CN2CCc3c(COCc4ccncc4)cncc3C2)nc1 | 100.9%
59 | Fc1ccc(-c2noc(CN3CCC(c4cc[nH]n4)CC3)n2)cc1 | -73.45%
60 | COCC(=O)N1CCN(Cn2nc(C)c(Br)c2C)CC1 | 100.8%
61 | Cc1noc(OCCOc2cccc(C#N)c2)n1 | 0.996%
62 | O=C(CCC(=O)N1CCC(c2noc3cc(F)ccc23)CC1)NC1CC1 | 145.4%
63 | Cc1nn(-c2ccccc2Cl)c(C)c1CCC(=O)O | 123.4%
64 | CN(Cc1cn2c(n1)CN(Cc1nccs1)CC2)Cc1ccco1.O=C(O)C(F)(F)F.O=C(O)C(F)(F)F | -16.64%
65 | Cc1ccc(-c2n[nH]cc2CNCC2CCN(CC(F)(F)F)C2)o1.Cl (stereo unspecified) | -7.389%
66 | NC(=O)C1CCN(C(=O)c2ccccc2OCc2ccncc2)CC1 | -0.6716%

Row | SMILES | Percent Effect
67 | CCCS(=O)(=O)NCC1CCOc2ccccc2C1 (stereo unspecified) | -3.198%
68 | COCCCC1(CO)CCCN(C(=O)c2cnc3c(c2)CCCC3)C1 (stereo unspecified) | -5.76%
69 | CC1CCCN(S(=O)(=O)NCCN/C(O)=C2/N=CC=CC2=O)C1 (stereo unspecified) | -6.366%
70 | COc1ncc(CN2CC[C@@](C)(O)[C@H](Oc3cccc(F)c3)C2)cn1 | 2.732%
71 | CCNC(c1ccc(C)cc1)c1cccnc1 (stereo unspecified) | 100.9%
72 | CN(CCNC(=O)NCc1ccncc1)C1CCCC1 | 0.2327%
73 | Cc1noc(C)c1-c1cc(CC2CCN(C(=O)c3cc[nH]n3)C2)ncn1 (stereo unspecified) | 98.42%
74 | COCC1c2nnn(C)c2CCN1C(=O)Cc1ccccn1 (stereo unspecified) | 111.4%
75 | FC(F)(F)CN1CCC(CNc2nc3ccccc3o2)C1 (stereo unspecified) | 19.02%
76 | CCc1nc(CNc2ccc(C(=O)N3CCSCC3)cc2C)no1 | 92.2%
77 | COc1ccc(CNC(=O)CNc2cc3c(cc2Cl)OCCCO3)cc1 | 0.3306%
78 | CCC(C)NC(=O)CN1CCOCC1 (stereo unspecified) | 4.194%
79 | Cc1ccc(NCCCNC(=O)NCc2c(C)cc(C)[nH]c2=O)nc1 | 7.392%
80 | O=C(Cn1cccnc1=O)NC(Cc1cccs1)c1ccccn1 (stereo unspecified) | -8.701%
81 | CC(C)N1CCC[C@H]1C(=O)NCC1CCN(c2cnn(C)c(=O)c2)CC1 | -21.78%
82 | CNS(=O)(=O)CC1CCCN1C(=O)c1cccc(Cl)c1 (stereo unspecified) | -8.436%
83 | CCS(=O)(=O)N1CCC2(CC1)CN(C(=O)N(C)C)Cc1ccccc12 | -41.7%
84 | COCc1cnc2n1CCN(C(=O)c1cc3ccccc3o1)C2C (stereo unspecified) | -14.51%
85 | CNC(=O)CS(=O)(=O)C1CCN(S(=O)(=O)c2cccc(Cl)c2C)CC1 | -17.28%
86 | COc1ccc2[nH]c(C[C@@H]3C[C@@H](C(C)C)[C@H](CN(C)C)C=C3C)nc2c1 | -3.029%
87 | Cc1cc(C)n(CC2CCCN2CCCS(=O)(=O)N(C)C)n1 (stereo unspecified) | -14.18%
88 | Cc1ncc(CNC2CCc3nc(C(C)C)nn3C2)s1 (stereo unspecified) | 101%

Row | SMILES | Percent Effect
89 | CSc1ccccc1C(=O)NCc1cc2n(n1)CCCN(CC(C)C)C2 | -7.136%
90 | CSc1ncccc1C(=O)N1C[C@H]2CC[C@@H]1CN(CC(=O)N(C)C)C2 | -12.01%
91 | Cc1cc(C)cc(OCCN(C)Cc2cscn2)c1 | -4.131%
92 | CCCNC(=O)c1cnc2n1CCCC2 | -8.644%
93 | CC(C)N1CCC(CC(=O)NCCc2cc(O)ncn2)CC1 | -16.23%
94 | COc1c(CNC2CCN(C(C)(C)C)CC2)c(C(C)C)nn1C | 2.143%
95 | COc1ccc(N2CCN(C(=O)CCCc3cn[nH]c3)CC2=O)cc1 | -15.55%
96 | Cc1cc(C)n(CC2CCCN2C(=O)c2ccc(C(N)=O)cn2)n1 (stereo unspecified) | -1.212%
97 | COc1ccc(Cl)cc1CN1CC(n2cccn2)C1 | -1.811%
98 | CC(C)c1nc(S(=O)(=O)N(C)c2ccc(F)cc2)c[nH]1 | -3.559%
99 | O=C1CCC2(CCCN(c3ncc(Cl)cc3F)C2)CN1CC1CC1 (stereo unspecified) | -9.557%
100 | O=c1ccc2c(n1CC1CC1)CCC(NS(=O)(=O)C1CC1)C2 (stereo unspecified) | -36.22%
101 | CN(CC(=O)NS(=O)(=O)c1ccc(F)cc1)Cc1ccccc1 | -17.38%
102 | Cc1c(Cl)c(C(=O)N2C[C@@H](C(=O)O)[C@H](c3cccnc3)C2)nn1C | 7.348%
103 | CCS(=O)(=O)c1ccc2oc([C@H]3CCN(CC4CCCCC4)C3)nc2c1 | -4.53%
104 | COC(=O)N1CCC(NC(=O)c2cc(S(N)(=O)=O)ccc2C)CC1 | 98.52%
105 | Cn1cc(C[C@H]2[C@@H](O)CCN2C(=O)C2CC=CC2)cn1 | -1.047%
106 | Nc1cc(-c2cc(C(=O)O)ccc2Cl)c2cc[nH]c2n1 | 2.257%
